# Test results as given in PubChem BioAssay (NCATS).
# Records with an inconclusive call do not appear. A call without a number means that no potency is given here. Values without a mark were called inactive. Active and inactive are the calls of the source. Calls come from the whole dose curve; as a rule, active = well fitted cell-killing curve with a large enough effect; inconclusive = small, poorly fitted or top-dose-only effect, or effect the other way; inactive = no such curve, though single readings can be large or run the other way.
# Experiment: Viability qHTS for spleen associated tyrosine kinase inhibitor (SYKi) drug resistant MV4-11 cells (AID 1963824); note: nearly all actives have a fitted effect of over 35% in size
# Conditions: SYKi-resistant MV4-11 viability, CellTiter-Glo, 72 h; series mostly up to 45 µM
# How it was run: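 CellTiter-Glo luminescence, read 10 min after reagent addition, reports viability after a 72 hr compound exposure. Cells are an MV4-11 line made resistant to SYK inhibition, seeded at 500 per well onto compound-containing plates.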
# Potency is the fitted concentration of half-maximal effect.
SMILES,Potency,"viability, % of control"
CC1OC(OC2CCC3(C)C(CCC4(C)C3CC=C3C5CC(C)(C)CCC5(C(=O)OC5OC(CO)C(O)C(O)C5O)CCC34C(=O)O)C2(C)C)C(O)C(O)C1O (centres undefined),inactive,
O=C1NC2CCCCN2C12CCN(CCCN1c3ccccc3CCc3ccc(Cl)cc31)CC2 (centres undefined),4.61 µM (active),
Cc1ccc2c(Br)cc(Br)c(O)c2n1,11.9 µM (active),
CC(C)(C)c1ccc(S(=O)(=O)NCc2ccc(C(=O)Nc3cccnc3)cc2)cc1,0.231 µM (active),
CN(C)CCNC(=O)c1cccn2c(=O)c3cc4ccccc4cc3nc12,0.422 µM (active),
C=C1C(O)CC2C(C(=O)O)=COC(O[C@@H]3O[C@H](COC(=O)/C=C/c4ccc(O)cc4)[C@@H](O)[C@H](O)[C@H]3O)C12 (some centres undefined),inactive,
C#CCN(Cc1cc2c(=O)n(C)c(CN3CCN(C)CC3)nc2cc1Cl)c1ccc(C(=O)NCc2cccnc2)cc1,inactive,
C/C(=C\CCC(C)(C)O)CCO[C@@H]1O[C@H](CO[C@@H]2O[C@@H](C)[C@H](O)[C@@H](O)[C@H]2O)[C@@H](O)[C@H](O)[C@H]1O,inactive,
C[C@]12CC[C@@H]3c4ccc(O[C@@H]5O[C@H](C(=O)O)[C@@H](O)[C@H](O)[C@H]5O)cc4CC[C@H]3[C@@H]1CCC2=O,inactive,
CC(C)c1ccc(CO)cc1O[C@@H]1O[C@H](CO)[C@@H](O)[C@H](O)[C@H]1O,inactive,
CC(C)=C[C@@H]1[C@H](CO[C@@H]2O[C@H](CO)[C@@H](O)[C@H](O)[C@H]2O)C1(C)C,4.53 µM (active),
Cc1cc2c(N3CCCC3)nc(N3CCCC3)nc2n1C,7.31 µM (active),
CC(=O)N[C@@H](CCCCN)C(=O)N(C)[C@@H](CC(C)C)C(=O)N[C@H](C(=O)N(C)[C@@H](Cc1ccccc1)C(=O)N[C@H](Cc1ccccc1)C(N)=O)C(C)C,,103% [at 4.97 µM]
CC(=O)N1CCN([C@H]2CCN(C(=O)N(C)[C@H](C)c3cc(C(F)(F)F)cc(C(F)(F)F)c3)[C@@H](c3ccc(F)cc3C)C2)CC1,8.2 µM (active),
C=C(C)[C@@H]1CC[C@]2(C(=O)O)CC[C@]3(C)C(CCC4[C@]5(C)C(CC[C@]43C)C(C)(C)[C@@H](O)[C@@H]5C(=O)O)C12 (some centres undefined),inactive,
CC(C)C[C@@H]1NC(=O)[C@@H](Cc2ccccc2)NC(=O)C(CCCCCC(=O)C2CO2)NC(=O)[C@@H]2CCCCN2C1=O (some centres undefined),0.0126 µM (active),
OC[C@H]1O[C@@H](OCc2ccccc2)[C@H](O)[C@@H](O)[C@@H]1O,inactive,
CC1(CO)CCCC2(C)C1C(OC(=O)c1ccccc1)CC1C(=O)OCC12O (centres undefined),inactive,
C=C1C[C@]23C[C@@]1(O)CC[C@H]2[C@@]12C=C[C@H](O)[C@@](C)(C(=O)O1)[C@H]2[C@@H]3C(=O)O,inactive,
Cc1cc(N2CCN(C(=O)Oc3ccc(-c4ccccc4)cn3)CC2)c2ccccc2n1,5.8 µM (active),

SMILES,Potency,"viability, % of control"
COc1ccc(CN2C(=O)C(=O)c3cc(S(=O)(=O)N4CCC[C@H]4COc4cccnc4)ccc32)cc1,inactive,
CC(O)/C=C/C1(O)C(C)C(O)C(O[C@@H]2O[C@H](CO)[C@@H](O)[C@H](O)[C@H]2O)CC1(C)C (some centres undefined),inactive,
CC1(C)O[C@@]2(C)CC[C@@H]1C[C@@H]2OC1OC(CO)C(O)C(O)C1O (some centres undefined),inactive,
CC(C)CC(c1c(O)c(C=O)c(O)c(C=O)c1O)C1CCC(C)(O)C2CC(C(C)(C)O)CCC12C (centres undefined),inactive,
OC[C@H]1O[C@@H](OCCc2ccc(O)cc2)[C@H](O)[C@@H](O)[C@@H]1O,inactive,
O=C(CCCCC1CCCCC1)N1CCC(c2cnc[nH]2)CC1,8.2 µM (active),
CCN(CC)C(=O)C(c1ccccc1)N1CCN(c2ccc(NC(=O)c3ccccc3-c3cccnc3)cc2F)CC1 (centres undefined),inactive,
C[C@@H]1O[C@@H](O[C@H]2[C@H](O)[C@@H](O)[C@H](OC[C@H]3O[C@@H](OC(=O)[C@]45CCC(C)(C)C[C@H]4C4=CCC6[C@@]7(C)C[C@@H](O)[C@H](O)[C@@](C)(CO)C7[C@H](O)C[C@@]6(C)[C@]4(C)CC5)[C@H](O)[C@@H](O)[C@@H]3O)O[C@@H]2CO)[C@H](O)[C@H](O)[C@H]1O (some centres undefined),,79.5% [at 9.25 µM]
CN(C)CCn1cc(S(=O)(=O)c2cccc(F)c2)c2cccnc21,inactive,
CC(C)C1C(OC(=O)/C=C/c2ccccc2)CC2(C)OC2CCC2(C)OC2C1O (centres undefined),inactive,
CC(=O)N1c2ccccc2C2(O)CC3C(=O)NC(CC(C)C)C(=O)N3C12 (centres undefined),inactive,
O=C1NC(=O)C(c2cn3c4c(cccc24)CCC3)C1c1c[nH]c2ccccc12 (centres undefined),0.92 µM (active),
COc1ccc(/C=C\C(=O)O)c(O[C@@H]2O[C@H](CO)[C@@H](O)[C@H](O)[C@H]2O)c1,inactive,
C=C1C(=O)OC2CC(C)C(CCC(C)=O)=CCC12 (centres undefined),5.17 µM (active),
CC1(O)CC(O)C2C(C(=O)O)=COC(OC3OC(CO)C(O)C(O)C3OC(=O)/C=C/c3ccc(O)cc3)C21 (centres undefined),inactive,
COc1cc(C2CC(=O)Nc3c2cc(Br)c2ccccc32)cc(OC)c1OC (centres undefined),inactive,
CC(C)(C)Nc1nc2cc(Cl)c(Cl)cc2nc1S(C)(=O)=O,0.731 µM (active),
COc1ccc(/C=C/C(=O)O[C@H]2[C@@H]3C=CO[C@@H](O[C@@H]4O[C@H](CO)[C@@H](O)[C@H](O)[C@H]4O)[C@@H]3[C@@]3(CO)O[C@@H]23)cc1O,inactive,
CN1CCc2cccc3c2[C@H]1Cc1ccc(O)c(O)c1-3,3.76 µM (active),
